Active and inactive are the calls of the source. Unless noted, no rule for the calls is given here.
Tests used:
[1] = anti-His antibody binders, primary screen, artefact control for SMM control protein annotation, biochemical, small-molecule microarray, 635 nm fluorescence (AID 1128); settings: anti-His Alexa647 antibody binding, higher = more signal;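 also: score merges feature fluorescence with signal-to-noise for each printed compound spot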
[2] = test system: Human papillomavirus type 1a E7 protein (residues 1-88); experiment: HPV1a E7 small-molecule binders, primary screen, biochemical, small-molecule microarray, residues 1-88, 635 nm (AID 1129); settings: small-molecule microarray binding, fluorescence 635 nm; higher = more signal
[3] = target: Focal adhesion kinase 1 (Homo sapiens) (UniProt Q05397); experiment: small-molecule microarray binders of FAK, primary screen, biochemical, 635/667 nm fluorescence, BSA, DTT (AID 1130); settings: PTK2 binding, 635 nm fluorescence, higher = more signal;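 also: composite of spot emission at 667 nm and signal to noise over triplicate slides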
[4] = test system: Fibrinogen (Alexa647-labelled); experiment: fibrinogen binders on compound microarrays, profiling panel, artefact control for SMM control-protein annotation, biochemical, small-molecule microarray, 635/667 nm fluorescence (AID 1131); settings: fibrinogen-A647 binding fluorescence, higher = more signal;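 also: z-score merges 667 nm fluorescence with per-spot signal-to-noise over triplicate slides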
[5] = target: Follistatin (Homo sapiens) (UniProt P19883); experiment: follistatin binders on small-molecule microarrays, primary screen, biochemical, small-molecule microarray, 635/667 nm fluorescence (AID 1132); settings: FST binding, 635 nm fluorescence, higher = more signal
[6] = target: Fibroblast growth factor 2 (Homo sapiens) (UniProt P09038); experiment: FGF2 binders on small-molecule microarrays, primary screen, biochemical, small-molecule microarray, 635/667 nm fluorescence (AID 1133); settings: small-molecule microarray binding, FGF2, fluorescence 635/667; higher = more signal
[7] = mitochondrial membrane potential change in A549 cells, profiling panel, cell-based, JC-1 fluorescence, basal, 24 h, 100 nL (AID 1138); settings: higher = more signal;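 also: A549 lung adenocarcinoma cells under basal conditions with no added stimulus; test concentration not given here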
Lefty1 = Lefty1 binders on small-molecule microarrays, primary screen, biochemical, small-molecule microarray, 635/667 nm fluorescence (AID 1139); settings: small-molecule microarray binding, fluorescence 635/667; higher = more signal
[8] = test system: wheat germ agglutinin (Triticum aestivum), Alexa647-labelled; experiment: wheat germ agglutinin binders on compound microarrays, profiling panel, artefact control for SMM control-protein annotation, biochemical, small-molecule microarray, 635/667 nm fluorescence (AID 1140); settings: WGA-A647 binding, 635 nm fluorescence, higher = more signal;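 also: score merges 667 nm feature emission with signal to noise over triplicate slides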
[9] = target: Luciferin 4-monooxygenase (Photinus pyralis) (UniProt P08659); experiment: firefly luciferase enzyme inhibitors, primary screen, biochemical, luminescence, purified enzyme, 2006 set (AID 1141); settings: SteadyGlo luminescence, 30 min, higher = more signal, called active from +8 up or from −8 down;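 also: cell-free assay with purified firefly luciferase at 100 ng per well in PBS; test concentration not given here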
[10] = test system: Wnt5a (protein binding on small-molecule microarray); experiment: Wnt5a binders on small-molecule microarray, primary screen, biophysical, 635/667 nm fluorescence (AID 1142); settings: 635 nm fluorescence, higher = more signal;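 also: fluorescence read at 667 nm with signal to noise per printed feature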
[11] = cell viability in Huh7 cells, primary screen, cytotoxicity control for HCV replication inhibitor project, CellTiter-Glo luminescence, basal, 48 h (AID 1143); settings: Huh7 HCV replicon, higher = more signal, called active from +8 up or from −8 down;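 also: Huh7 hepatoma cells carrying a hepatitis C replication reporter with no stimulus; test concentration not given here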
[12] = P. aeruginosa biofilm formation inhibitors, primary screen, PAO1 strain, BacTiter-Glo luminescence, LB-PBS (AID 1144); settings: 12 h, higher = more signal
[13] = CREB reporter modulators without forskolin, primary screen, cell-based, PC12, CRE-LacZ reporter, unstimulated (AID 1145); settings: no forskolin, luminescence, 4.5 h, higher = more signal, called active from +8 up or from −8 down
[14] = CREB reporter modulators under forskolin, primary screen, cell-based, PC12, CRE-LacZ reporter, forskolin-stimulated (AID 1146); settings: luminescence, 4.5 h, higher = more signal, called active from +8 up or from −8 down;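 also: PC12 cells with 6xCRE LacZ reporter stimulated by forskolin 10 µM; beta-galactosidase reporter signal reflecting CREB driven transcription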
[15] = target: Streptavidin (Streptomyces avidinii) (UniProt P22629); experiment: streptavidin binders on small-molecule microarray, primary screen, artefact control for SMM compound annotation, biophysical, 635/667 nm fluorescence (AID 1147); settings: streptavidin binding, higher = more signal;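 also: signal reflects streptavidin binding to arrayed compounds as a control protein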
[16] = small-molecule binders of probe aInhba, primary screen, biochemical, small-molecule microarray, 635/667 nm fluorescence (AID 1148); settings: higher = more signal;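 also: score merges 667nm spot fluorescence with signal-to-noise for antibody binding to printed compounds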
Torsin-1A (Homo sapiens) [17] = target: Torsin-1A (Homo sapiens) (UniProt O14656); experiment: torsin A binders from cell lysate, primary screen, small-molecule microarray, wild-type, 635/667 nm (AID 1149); settings: COS7 hTOR1A-WT lysate, 635 nm fluorescence, higher = more signal
Torsin-1A (Homo sapiens) [18] = target: Torsin-1A (Homo sapiens) (UniProt O14656); experiment: small-molecule binders of mutant TOR1A in lysate, primary screen, cell lysate, small-molecule microarray, COS7 lysate, 635/667 nm fluorescence (AID 1150); settings: COS7 hTOR1A mutant lysate, 635 nm fluorescence, higher = more signal;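 also: score pools 667 nm emission and signal to noise measuring lysate protein binding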
[19] = test system: Sonic hedgehog protein (Shh); experiment: small-molecule binders of Shh protein, primary screen, biochemical, small-molecule microarray, 635/667 nm fluorescence (AID 1151); settings: small-molecule microarray binding, 635 nm fluorescence; higher = more signal;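 also: Shh protein binding to compounds spotted on small-molecule microarray slides; score combines spot fluorescence intensity with signal-to-noise across triplicate slides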

Sequence of Follistatin (Homo sapiens) (P19883 whole entry, looked up): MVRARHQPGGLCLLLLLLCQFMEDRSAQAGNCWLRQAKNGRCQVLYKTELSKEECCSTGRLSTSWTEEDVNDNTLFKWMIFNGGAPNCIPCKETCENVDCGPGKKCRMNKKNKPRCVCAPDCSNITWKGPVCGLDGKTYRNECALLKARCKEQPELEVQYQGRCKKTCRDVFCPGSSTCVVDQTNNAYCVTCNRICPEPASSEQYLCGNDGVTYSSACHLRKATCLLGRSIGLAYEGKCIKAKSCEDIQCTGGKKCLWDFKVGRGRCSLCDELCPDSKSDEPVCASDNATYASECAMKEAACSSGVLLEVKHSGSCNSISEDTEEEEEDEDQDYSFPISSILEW
Sequence of Streptavidin (Streptomyces avidinii) (P22629 whole entry, looked up): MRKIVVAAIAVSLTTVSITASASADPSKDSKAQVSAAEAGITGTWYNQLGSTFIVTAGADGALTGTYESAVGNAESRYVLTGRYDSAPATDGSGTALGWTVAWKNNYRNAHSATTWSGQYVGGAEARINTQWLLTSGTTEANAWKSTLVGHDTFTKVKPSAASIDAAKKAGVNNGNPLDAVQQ
Sequence of Focal adhesion kinase 1 (Homo sapiens) (Q05397 whole entry, looked up): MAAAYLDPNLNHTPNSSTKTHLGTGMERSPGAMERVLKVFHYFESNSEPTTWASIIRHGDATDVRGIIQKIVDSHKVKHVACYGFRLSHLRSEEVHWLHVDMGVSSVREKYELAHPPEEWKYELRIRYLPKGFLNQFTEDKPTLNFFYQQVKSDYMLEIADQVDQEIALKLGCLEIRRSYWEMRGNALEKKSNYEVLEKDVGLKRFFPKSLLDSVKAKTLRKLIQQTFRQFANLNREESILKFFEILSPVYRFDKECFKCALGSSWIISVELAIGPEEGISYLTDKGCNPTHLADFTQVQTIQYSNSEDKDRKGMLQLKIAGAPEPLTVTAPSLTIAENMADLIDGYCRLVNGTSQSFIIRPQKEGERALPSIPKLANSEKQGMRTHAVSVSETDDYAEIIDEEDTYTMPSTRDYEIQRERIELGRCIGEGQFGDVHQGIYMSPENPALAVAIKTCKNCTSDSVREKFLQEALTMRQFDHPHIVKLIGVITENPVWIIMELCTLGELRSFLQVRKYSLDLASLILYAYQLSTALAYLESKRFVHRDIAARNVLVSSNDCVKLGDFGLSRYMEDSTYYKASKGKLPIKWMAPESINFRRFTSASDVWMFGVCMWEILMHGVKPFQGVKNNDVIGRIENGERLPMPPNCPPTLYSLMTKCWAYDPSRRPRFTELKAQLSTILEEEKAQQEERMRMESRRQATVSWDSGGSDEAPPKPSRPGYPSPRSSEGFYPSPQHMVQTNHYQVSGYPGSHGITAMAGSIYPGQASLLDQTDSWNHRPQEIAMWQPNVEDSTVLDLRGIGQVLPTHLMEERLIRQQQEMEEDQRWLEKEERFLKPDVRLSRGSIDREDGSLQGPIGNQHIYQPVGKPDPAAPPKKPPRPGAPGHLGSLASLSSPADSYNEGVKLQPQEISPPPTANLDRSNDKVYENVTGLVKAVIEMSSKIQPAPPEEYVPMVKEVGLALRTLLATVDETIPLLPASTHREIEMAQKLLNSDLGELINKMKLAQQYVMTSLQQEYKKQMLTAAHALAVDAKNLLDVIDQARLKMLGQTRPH
Sequence of Torsin-1A (Homo sapiens) (O14656 whole entry, looked up): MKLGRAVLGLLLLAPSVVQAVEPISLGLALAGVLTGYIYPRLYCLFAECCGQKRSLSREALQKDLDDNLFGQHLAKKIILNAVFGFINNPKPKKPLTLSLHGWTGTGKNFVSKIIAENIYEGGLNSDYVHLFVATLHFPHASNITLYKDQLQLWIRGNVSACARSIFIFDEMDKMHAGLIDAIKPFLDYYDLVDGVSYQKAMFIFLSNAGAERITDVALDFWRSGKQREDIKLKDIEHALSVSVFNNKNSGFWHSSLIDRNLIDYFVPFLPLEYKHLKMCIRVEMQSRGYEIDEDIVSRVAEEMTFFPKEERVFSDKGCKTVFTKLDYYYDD
Sequence of Luciferin 4-monooxygenase (Photinus pyralis) (P08659 whole entry, looked up): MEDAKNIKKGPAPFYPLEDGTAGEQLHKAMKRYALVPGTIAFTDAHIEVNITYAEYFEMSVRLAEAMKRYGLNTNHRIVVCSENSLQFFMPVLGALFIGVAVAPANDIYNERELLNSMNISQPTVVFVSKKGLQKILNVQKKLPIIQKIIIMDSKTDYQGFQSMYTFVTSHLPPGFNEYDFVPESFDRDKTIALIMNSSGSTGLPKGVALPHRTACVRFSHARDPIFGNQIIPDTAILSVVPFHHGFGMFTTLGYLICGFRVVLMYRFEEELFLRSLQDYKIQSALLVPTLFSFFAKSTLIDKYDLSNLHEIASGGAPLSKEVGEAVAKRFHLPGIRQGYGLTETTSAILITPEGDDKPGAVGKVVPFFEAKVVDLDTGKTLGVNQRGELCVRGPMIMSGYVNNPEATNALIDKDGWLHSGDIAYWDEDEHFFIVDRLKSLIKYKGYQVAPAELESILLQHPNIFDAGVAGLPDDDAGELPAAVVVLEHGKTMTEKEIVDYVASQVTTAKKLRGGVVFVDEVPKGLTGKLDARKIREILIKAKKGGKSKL
Sequence of Fibroblast growth factor 2 (Homo sapiens) (P09038 whole entry, looked up): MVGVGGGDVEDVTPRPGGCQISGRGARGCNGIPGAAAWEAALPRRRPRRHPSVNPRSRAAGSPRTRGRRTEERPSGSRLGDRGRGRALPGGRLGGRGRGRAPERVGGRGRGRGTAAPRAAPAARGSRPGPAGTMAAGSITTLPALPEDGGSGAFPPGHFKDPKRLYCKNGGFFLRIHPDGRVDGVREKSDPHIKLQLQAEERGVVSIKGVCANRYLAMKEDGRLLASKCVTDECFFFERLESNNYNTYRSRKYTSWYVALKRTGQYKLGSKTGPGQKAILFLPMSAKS

SMILES | composite z-score [1] | composite z-score [2] | composite z-score [3] | composite z-score [4] | composite z-score [5] | composite z-score [6] | z-score [7] | composite z-score (Lefty1) | composite z-score [8] | z-score [9] | composite z-score [10] | z-score [11] | z-score [12] | z-score [13] | z-score [14] | composite z-score [15] | composite z-score [16] | composite z-score (Torsin-1A (Homo sapiens) [17]) | composite z-score (Torsin-1A (Homo sapiens) [18]) | composite z-score [19]
N#Cc1ccc(C(O)C2C=CC3C(=O)N(c4ccccc4)C(=O)C3N2Nc2ccc([N+](=O)[O-])cc2)cc1 (stereo not given) | 2.33 | 1.25 | 0.895 | 0.991 | 0.499 | -0.207 | -2.34 | -0.44 | 1.4 | 0.279 (inactive) | 0.488 | -0.843 (inactive) | -0.532 (inactive) | -0.0696 (inactive) | -1.24 (inactive) | 1.86 | 0.252 | 0.0605 | 0.212 | -0.51
CC(=O)c1ccc(C(O)C2C=CC3C(=O)N(C)C(=O)C3N2NC(=O)OC(C)(C)C)cc1 (stereo not given) | 0.777 | 1.23 | 1.54 | 1.05 | 0.046 | 0.14 | -0.082 | 0.337 | 1.34 | -0.068 (inactive) | 0.468 | 0.847 (inactive) | 0.626 (inactive) | 0.246 (inactive) | 1.51 (inactive) | 1.83 | 0.182 | -0.0551 | 0.548 | -0.0538
CC(C)C[C@H]1NC(=O)[C@@]23C(=O)N[C@@H](Cc4ccccc4)C2[C@H](C)[C@@]2(C)O[C@H]2C3/C=C/C/C=C\CNC(=O)[C@@H]2CCCN2C1=O (stereo not given in full) | -0.17 | -0.0447 | -0.171 | 0.789 | 0.614 | 0.829 | -0.0387 | 0.661 | 0.032 | -0.575 (inactive) | 0.275 | -0.264 (inactive) | 0.341 (inactive) | 0.13 (inactive) | 0.865 (inactive) | -0.362 | -0.0471 | -0.056 | -0.0683 | 1.55
CC(=O)c1ccc(C(O)C2C=CC3C(=O)NC(=O)C3N2Nc2ccc(Cl)cc2Cl)cc1 (stereo not given) | 1.48 | -0.106 | -0.363 | -0.131 | 0.504 | -0.115 | -0.76 | -0.0596 | 0.564 | 0.284 (inactive) | 0 | 0.102 (inactive) | -0.806 (inactive) | 0.626 (inactive) | 0.412 (inactive) | 0.147 | 0.0565 | 0.027 | 0.0127 | -0.257
COCCCN1C(=O)[C@@]2(Cc3ccccc31)c1ccccc1C(=O)N(Cc1ccccc1OC)[C@H]2c1ccc(CO)cc1 | -1.44 | -0.717 | -0.725 | 0.0715 | -1.07 | -0.665 | 0.0581 | -0.566 | -0.0303 | -0.522 (inactive) | -0.0515 | 0.532 (inactive) | 0.53 (inactive) | 0.0279 (inactive) | 1.2 (inactive) | -0.111 | -0.108 | -0.596 | -0.274 | 0.0923
COc1ccc(CCNC(=O)[C@@]2(Sc3ccc(C)cc3)CC(=O)N(Cc3cc(C(F)(F)F)cc(C(F)(F)F)c3)[C@@H]2c2ccc(CO)cc2)cc1 | -0.588 | -1.49 | -0.545 | -1.07 | -1.83 | -2.57 | -0.138 | -1.25 | 0.0191 | -0.877 (inactive) | -0.668 | 0.305 (inactive) | 0.731 (inactive) | 0.495 (inactive) | 0.84 (inactive) | -0.959 | -0.127 | -1.43 | -1.53 | -2.14
[N-]=[N+]=NCc1ccccc1C[C@]1(C(=O)N2CCOCC2)N=C(c2ccc(OCCCO)cc2)O[C@H]1c1ccccc1CN=[N+]=[N-] | 2.97 | 1.25 | 0.681 | 0.963 | 1.3 | 1.92 | 1.68 | -0.232 | 1 | -1.25 (inactive) | 1.42 | -3.43 (inactive) | -0.52 (inactive) | 0.778 (inactive) | -1.32 (inactive) | 1.24 | 1.28 | 0.3 | 0.863 | -0.0561
[N-]=[N+]=NCc1ccccc1C[C@]1(C(=O)O)COC(c2ccc(OCCCO)cc2)=N1 | -0.615 | -1.13 | -0.217 | -2.49 | -0.21 | -0.855 | -0.103 | -0.212 | -0.0491 | -0.536 (inactive) | -0.333 | 0.432 (inactive) | 0.475 (inactive) | -0.426 (inactive) | -0.916 (inactive) | -0.878 | -0.13 | 0.861 | 0.0486 | -1.03
CCOC(=O)C1=CC[C@@H](c2ccccc2)N(S(=O)(=O)c2ccc(C)cc2)[C@H]1C#N | 0.806 | 1.2 | 0.721 | 0.986 | -0.33 | -0.162 | -0.604 | -0.565 | 0.517 | -0.227 (inactive) | 0.114 | -1.82 (inactive) | 0.184 (inactive) | -0.48 (inactive) | 3.56 (inactive) | 0.93 | 0.134 | 0.0439 | 0.189 | -0.707
